In the library only some 1.1% were active in any assay of this set; here they are far more common.
RXFP1 antagonist – qHTS Assay for Antagonists of the Relaxin Receptor RXFP1; HEK293-RXFP1, relaxin-stimulated cAMP HTRF, 30 min; stronger effect = lower value; hit rate 0.59% among 350,000; Relaxin receptor 1 (Homo sapiens), Q9HBX9; activity change, negative = inhibition, % at 57.5 µM;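 active means activity change of -60% or lower, but not beyond a set lower limit; inconclusive means change between -60% and -40%, or beyond the set limit; inactive means change above -40%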
gsp antagonist – qHTS for Antagonists of gsp, the Etiologic Mutation Responsible for Fibrous Dysplasia/McCune-Albright Syndrome: qHTS; gsp-mutant cells, cAMP HTRF, 30 min; Potency, µM (titrated, usually from 76.9 µM), usual class: inhibitors; hit rate 0.4% among 340,000; calls by dose curve; cell line not stated here;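 further: intracellular cAMP measured with PDE inhibitor Ro 20-1724 present during compound exposure; nearly all actives have a fitted effect of over 65% in size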
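HTRF cAMP read-out (cAMP-d2 plus anti-cAMP antibody-K in lysis buffer, 30 min RT). Before lysis, cells are exposed to compounds with […] for 30 min at 37C in DPBS containing Ca/Mg, BSA and Tween 20.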
gsp agonist – qHTS for Agonist of gsp, the Etiologic Mutation Responsible for Fibrous Dysplasia/McCune-Albright Syndrome: qHTS; hit rate 0.13% among 340,000; gsp mutant cells, cAMP HTRF, 30 min; AID 624287, 2012; Potency, µM (doses to about 76.9 µM), most hits filed as activators; active means well fitted activation curve with a large enough effect; inconclusive means small, poorly fitted or top-dose-only effect, or another doubt; inactive means no such curve, though single readings can be large or run the other way; cell line not stated here;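 further: phosphodiesterase inhibitor Ro 20-1724 added with compounds to block cAMP breakdown; nearly all actives have a fitted effect of over 60% in size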
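Cells stably selected in G418 were plated at 2000/well, grown 16-24 hr, then given compounds in DMSO with the PDE inhibitor […] (300 uM solution added) for 30 min at 37C; cAMP was read by HTRF.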
p53 reactivator – qHTS assay for re-activators of p53 using a Luc reporter; H1299 p53-A138V BP100-luciferase reporter, luminescence, 24 h; Potency, µM (doses to about 92.2 µM), hits mostly activators; hit rate 0.063% among 320,000; AID 504706, 2011; further: nearly all actives have a fitted effect of over 45% in size
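H1299 (p53-null), stable ts p53-A138V + BP100-Luc; 1000 cells/well, Opti-MEM/10% FBS; cpd 4 pt, 1:5; 24 h, 37 deg C, 5% CO2; detection reagent 10 min RT; luminescence.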
RXFP1 agonist – qHTS Assay for Agonists of the Relaxin Receptor RXFP1; AID 2676, 2010; Potency, µM (series often up to 57.5 µM), most hits filed as activators; hit rate 0.3% among 370,000; HEK293T-RXFP1 cAMP TR-FRET, 30 min; response scale: percent of porcine relaxin response, buffer zero; further: nearly all actives have a fitted effect of over 60% in size
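HEK293 cells stably expressing RXFP1, treated 30 min at 37C with compounds plus PDE4 inhibitor Ro 20174; cAMP measured by HTRF TR-FRET. Normalized to buffer and 29 nM porcine relaxin; EC50 by Hill fit.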
Tb PFK inh – qHTS Assay to Find Inhibitors of T. brucei phosphofructokinase. Potency, µM (series often up to 57.5 µM), most hits filed as inhibitors. ATP-dependent 6-phosphofructokinase (Trypanosoma brucei brucei), O15648. hit rate 0.17% among 330,000. T. brucei PFK, ADP-Glo luminescence; further: nearly all actives have a fitted effect of over 60% in size
Target sequence (O15648 whole entry, looked up): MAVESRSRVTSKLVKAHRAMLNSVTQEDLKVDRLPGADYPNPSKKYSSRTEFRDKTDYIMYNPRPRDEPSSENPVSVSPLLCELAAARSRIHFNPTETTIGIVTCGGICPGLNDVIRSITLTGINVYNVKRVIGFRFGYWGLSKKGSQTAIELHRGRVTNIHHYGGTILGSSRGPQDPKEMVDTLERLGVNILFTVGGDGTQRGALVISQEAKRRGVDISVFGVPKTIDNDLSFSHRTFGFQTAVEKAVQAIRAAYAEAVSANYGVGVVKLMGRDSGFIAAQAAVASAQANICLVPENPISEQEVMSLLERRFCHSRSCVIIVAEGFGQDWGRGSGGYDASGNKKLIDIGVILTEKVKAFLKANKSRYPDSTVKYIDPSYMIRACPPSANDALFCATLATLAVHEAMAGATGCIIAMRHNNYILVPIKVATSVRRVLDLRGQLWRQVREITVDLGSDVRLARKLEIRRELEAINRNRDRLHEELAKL
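Compounds were pin-transferred as a titration series up to 57 uM into substrate buffer (0.5 mM F6P, 0.1 mM ATP, pH 8.0), then 1.25 nM PFK was added and reactions ran 45 min before ADP-Glo detection.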
Numbers stand for hits; – = inactive; ? = inconclusive; · = no result given; ! = repeats disagree; [ ] = remark or other dose. Unless noted, the call rests on the fitted dose curve; in most records, active means well fitted curve in the direction sought with a large enough effect; inconclusive means small, poorly fitted or top-dose-only effect, or another doubt; inactive means no such curve, though single readings can be large; an effect the other way counts as inactive or inconclusive.

SMILES	RXFP1 antagonist	gsp antagonist	gsp agonist	p53 reactivator	RXFP1 agonist	Tb PFK inh
O=C(NCCOC(=O)c1ccc(S(=O)(=O)N2CCOCC2)cc1)c1cccnc1	–	–	28µM	–	–	–
C=CCn1c(=O)[nH]c2cc(C(=O)N3CCN(c4cccc(Cl)c4)CC3)ccc2c1=O	–	32µM	–	–	–	?
CSc1nnc(NC(=O)c2nc(S(=O)(=O)Cc3cccc(C)c3)ncc2Cl)s1	-73	40µM	–[15.4 µM]	–	–	–
Cc1nc2cc(NC(=O)NCc3ccco3)ccc2o1	–	–	–	–	–	–
O=C(Nc1ccccc1)C1C(c2ccccc2)C1(Cl)Cl (stereo unspecified)	–	–	–[15.4 µM]	–	–	–
Cc1cccc(-n2c3nc(=O)n(C)c(=O)c-3cc3ccc(Cl)cc32)c1C	·	·	·	·	–	·
O=C(O)C1CCC(Cn2c(SCc3cc(=O)n4cc(Br)ccc4n3)nc3ccsc3c2=O)CC1 (stereo unspecified)	–	·	–[15.4 µM]	–	8.91µM	–
CC(C)(C)c1cc(=O)[nH]c(SCc2ccccc2)n1	–	–	–[15.4 µM]	–	–	–
CCc1nnc(NC(=O)c2nc(S(=O)(=O)Cc3ccc(C)cc3)ncc2Cl)s1	–	28µM	–[15.4 µM]	–	–	–
O=C(CCc1ccc(O)c(O)c1)N/N=C/c1ccc2c(c1)OCO2	–	–	?	?	–	4.3µM
O=[N+]([O-])c1ccc2nonc2c1Nc1ccccc1	–	–	–[15.4 µM]	?	–	–
O=C(NCCO)c1ccc2nc(-c3ccco3)c(-c3ccco3)nc2c1	–	–	–[15.4 µM]	–	–	–
O=C(c1ccccc1)c1ccc2nc(-c3ccco3)c(-c3ccco3)nc2c1	-90.4	–	–[15.4 µM]	–	–	?
CCN1CCN(Cc2c(O)ccc3c(C)cc(=O)oc23)CC1	–	–	–	–	–	–
CCc1cc2c(=O)n(-c3ccccc3)c(SCC(N)=O)nc2s1	–	7.1µM	–	–	–	–
CC(C)CC(=O)Nc1cccc(C(=O)Nc2ccccc2C(=O)O)c1	–	32µM	–	–	–	–
Oc1ccc(Nc2nc(-c3ccccc3)nc3ccccc23)cc1	-76.6	–	–[15.4 µM]	–	–	–
CCCCCCCCCCCCCCCC[N+](C)(C)CC	-87	–	·	–	–	–
Cc1ccc(OCC(O)CNC2CCCC2)c(C)c1 (stereo unspecified)	–	–	–	–	–	–
O=C1C=C(O)c2cccc3cccc1c23	–	–	?	·	17.8µM	–
O=C(C#Cc1ccccc1)c1ccccc1	-107	·	?	·	·	·
CCOC(=O)C1=C(CC)Nc2ccccc2N=C1NC(=O)CCNC(C)=O	-74.6	–	–[15.4 µM]	–	–	–
Cc1[nH]c2ccc(F)cc2c1CCNC(=O)C1CCCCC1C(=O)OCC(F)(F)F (stereo unspecified)	–	–	–[15.4 µM]	–	–	–
CC(C)CN1C(=O)c2ccc(C(=O)Nc3ccc(O)cc3C(=O)O)cc2C1=O	–	–	–[15.4 µM]	–	–	–
O=C(O)CSc1nnc(COc2ccc(Br)cc2)n1-c1ccccc1	–	–	–	·	–	–
SMILES	RXFP1 antagonist	gsp antagonist	gsp agonist	p53 reactivator	RXFP1 agonist	Tb PFK inh
CC1(C)CC(=O)C(C=NCc2ccccn2)=C(O)C1	–	–	–	–	–	–
CC1=NNC(=O)/C1=C\c1cn(-c2ccccc2)nc1-c1cccs1	?	–	–	–	–	–
O=C(c1ccc(Oc2ccc([N+](=O)[O-])cc2Cl)cc1)N1CCCC1	–	11.2µM	–[15.4 µM]	–	–	–
CC(NC(=O)CN1CCN(Cc2cccc(F)c2)CC1)c1ccccc1 (stereo unspecified)	–	–	–[15.4 µM]	·	–	–
COc1cccc(NC(=O)CCNS(=O)(=O)c2ccc3c(c2)CC(C)N3C(=O)C2CC2)c1 (stereo unspecified)	–	–	–	–	–	–
COC(=O)c1ccc(N2NC(=O)/C(=C/c3cc(OC)c(OC)c(OC)c3)C2=O)cc1	–	12.6µM	?	–	–	?
Cc1ccc(S(=O)(=O)Nc2ccccc2-c2ccccc2NS(=O)(=O)c2ccc(C)cc2)cc1	–	39.8µM	–	–	–	–
O=C(O)c1c(-c2ccccc2)c2oc3ccccc3c2[nH]c1=O	–	–	40µM	–	–	–
Cc1ccc(-c2noc(CCC(=O)NCCCN3CCN(c4ccc(F)cc4)CC3)n2)cc1	–	–	–	–	–	–
COc1ccc(NC(=O)CSc2nc(O)cc(=O)n2-c2ccc(OC)cc2)cc1	-78.1	?	?	–	–	–
S=c1nc(-c2ccccc2)[nH]c2ccccc12	–	–	15.8µM	–	?	–
Cn1c(=O)cc(SCC(=O)NCCCN2CCN(c3ccccc3F)CC2)c2ccccc21	–	–	?	–	–	–
Cc1ccc(S(=O)(=O)N2CCCC(C)C2)cc1 (stereo unspecified)	–	–	–	·	–	–
Cc1ccc(-c2n[nH]c(=S)c3ccccc23)cc1	–	–	?	–	–	–
C=CCOc1ccc(C2C(C(=O)c3ccco3)=C(O)C(=O)N2c2nnc(C)s2)cc1 (stereo unspecified)	–	–	–[15.4 µM]	–	14.1µM	–
O=[N+]([O-])c1cc(/C=N/Nc2nc3ccccc3[nH]2)c(O)cc1O	–	?	–	?	–	–
O=C(Cn1nnc(-c2ccncc2)n1)NCCc1ccccc1	–	–	–	–	–	–
Cc1ccccc1S(=O)(=O)Cc1ccc(C(=O)NC2CC2)o1	–	28.2µM	–	–	–	–
O=C(O)CCNc1cc(N2CCN(C(=O)c3ccco3)CC2)c2noc3c2c1C(=O)c1ccccc1-3	-74.7	?	–[15.4 µM]	–	–	?
COc1ccc(OCC(O)CN(CCO)CC(O)Cn2ccc3ccccc32)cc1 (stereo unspecified)	-63.7	–	–[15.4 µM]	–	–	–
O=C(CN1C(=O)CCC1=O)Nc1nc(-c2ccc(Oc3ccccc3)cc2)cs1	-69.6	–	–	?	–	–
O=C(CSc1n[nH]c(=O)n1C1CC1)Nc1ccccc1	–	–	–	?	–	–
Cn1ccnc1Sc1nc2c(c(=O)n(C)c(=O)n2C)n1C	–	–	?	–	–	–
CCn1c(=S)[nH]c2scc(-c3cccs3)c2c1=O	–	–	?	–	15.8µM	–

Bioassay records as filed in PubChem.
